Inconclusive results are not listed. Activity calls are given as the source filed them. Unless noted, calls follow the shape of the dose curve; as a rule, active = well fitted curve in the direction sought with a large enough effect in the repeat runs; inconclusive = weak or mixed curves; inactive = no such curve, though single readings can be large; an effect the other way counts as inactive or inconclusive.
What was measured:
[1] = biological target: Estrogen receptor (Homo sapiens) (UniProt P03372); experiment: qHTS assay to identify small molecule antagonists of the estrogen receptor alpha (ER-alpha) signaling pathway using the BG1 cell line in the presence of 0.1 nM 17-beta-estradiol (AID 1259244); also: nearly all actives have a fitted effect of over 50% in size; also: potency is read from the fitted curve at half-maximal effect
Chain of Estrogen receptor (Homo sapiens) (P03372 whole entry, looked up): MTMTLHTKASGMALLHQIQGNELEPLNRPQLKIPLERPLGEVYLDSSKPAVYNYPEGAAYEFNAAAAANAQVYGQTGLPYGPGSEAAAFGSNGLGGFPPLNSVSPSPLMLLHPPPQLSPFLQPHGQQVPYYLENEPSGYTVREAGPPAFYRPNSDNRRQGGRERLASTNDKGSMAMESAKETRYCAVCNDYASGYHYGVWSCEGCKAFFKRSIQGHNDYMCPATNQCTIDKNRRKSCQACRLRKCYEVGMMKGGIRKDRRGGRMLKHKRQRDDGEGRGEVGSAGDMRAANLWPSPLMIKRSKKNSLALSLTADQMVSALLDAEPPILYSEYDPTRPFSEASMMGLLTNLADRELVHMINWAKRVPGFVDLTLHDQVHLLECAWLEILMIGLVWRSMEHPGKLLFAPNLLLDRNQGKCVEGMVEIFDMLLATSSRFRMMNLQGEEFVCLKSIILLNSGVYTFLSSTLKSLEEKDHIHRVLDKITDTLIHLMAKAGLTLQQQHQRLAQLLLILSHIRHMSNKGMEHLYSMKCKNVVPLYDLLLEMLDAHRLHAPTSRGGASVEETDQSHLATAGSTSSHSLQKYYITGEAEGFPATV
Procedure, shortened: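 Luciferase luminescence (ONE-Glo, 30 min at room temperature) was read after 22 hr at 37C exposure to compounds plus 17beta-estradiol at 0.1 nM final. Cells were VM7Luc4E2 with endogenous ER-alpha and an ERE-driven luciferase, pre-cultured 5 days in hormone-depleted medium.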

[2] = qHTS assay to identify small molecule phospholipidosis (PLD) inducers (AID 1259344; active = well fitted curve in the direction sought with a large enough effect; an effect the other way counts as inactive or inconclusive)
Procedure, shortened: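 Accumulated phospholipid, stained red by LipidTOX during 24 h compound treatment of HepG2 cells at 37 C, is quantified from images as pit number and intensity, normalised per cell using Hoechst-stained nuclei.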

[3] = qHTS assay to identify small molecule HDAC inhibitors (AID 1259364); also: nearly all actives have a fitted effect of over 45% in size; also: potency is read from the fitted curve at half-maximal effect
Procedure, shortened: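 Luminescence read after 30 min room-temperature HDAC-Glo incubation measures cellular class I/II HDAC activity. Compounds were applied for 2 hr at 37 C to HCT-116 wild-type cells seeded the day before.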

[4] = qHTS assay to identify small molecule HDAC inhibitors - cell viability counter screen (AID 1259365); also: nearly all actives have a fitted effect of over 50% in size; also: potency is read from the fitted curve at half-maximal effect
Procedure, shortened: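 HCT-116 wild-type, overnight attachment; 2hr drug exposure, 37C; CellTiter-Glo luminescent ATP readout after 30min RT.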

[5] = qHTS assay to identify small molecule agonists of the sonic hedgehog signaling (Shh) pathway - cell viability counter screen (AID 1259366); also: nearly all actives have a fitted effect of over 50% in size; also: potency is read from the fitted curve at half-maximal effect
Procedure, shortened: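 Compounds in DMSO were pin-transferred onto 3T3 Gli1-Luc cells that had settled 4hr; plates then stood 24hr at 37C and 5% CO2. One hour before the end, CellTiter-Fluor was added and fluorescence recorded.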

[6] = qHTS assay to identify small molecule antagonists of the sonic hedgehog signaling (Shh) pathway - cell viability counter screen (AID 1259367); also: nearly all actives have a fitted effect of over 55% in size; also: potency is read from the fitted curve at half-maximal effect
Procedure, shortened: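 CellTiter-Fluor signal in conditioned medium-stimulated 3T3 Gli1-Luc cells, 23 hr compound exposure, 37C.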

[7] = qHTS assay to identify small molecule agonists of the sonic hedgehog signaling (Shh) pathway (AID 1259368; calls by dose curve; also: nearly all actives have a fitted effect of over 15% in size; also: potency is read from the fitted curve at half-maximal effect)
Procedure, shortened: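 Luminescence was read after 30 min at room temperature with luciferase reagent. Before that, 3T3Gli1-Luc cells (NIH/3T3 clone, stable Gli1-Luc reporter; 2,000/well) were exposed to compounds for 24 hr at 37C, 5% CO2, compounds being added 4 hr post-plating.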

[8] = qHTS assay to identify small molecule antagonists of the androgen receptor (AR) signaling pathway using the MDA cell line in the presence of 0.5 nM R1881 - cell viability counter screen (AID 1259242); also: nearly all actives have a fitted effect of over 45% in size; also: potency is read from the fitted curve at half-maximal effect
Procedure, shortened: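 Live-cell protease activity was measured by CellTiter-Fluor fluorescence after 30 min. Before that, MDA-kb2 MMTV-luciferase cells had 16 hr at 37C without CO2, exposed to test compounds and 0.5 nM R1881 final.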

[9] = biological target: Androgen receptor (Homo sapiens) (UniProt P10275); experiment: qHTS assay to identify small molecule antagonists of the androgen receptor (AR) signaling pathway using the MDA cell line in the presence of 0.5 nM R1881 (AID 1259243); also: nearly all actives have a fitted effect of over 50% in size; also: potency is read from the fitted curve at half-maximal effect
Chain of Androgen receptor (Homo sapiens) (P10275 whole entry, looked up): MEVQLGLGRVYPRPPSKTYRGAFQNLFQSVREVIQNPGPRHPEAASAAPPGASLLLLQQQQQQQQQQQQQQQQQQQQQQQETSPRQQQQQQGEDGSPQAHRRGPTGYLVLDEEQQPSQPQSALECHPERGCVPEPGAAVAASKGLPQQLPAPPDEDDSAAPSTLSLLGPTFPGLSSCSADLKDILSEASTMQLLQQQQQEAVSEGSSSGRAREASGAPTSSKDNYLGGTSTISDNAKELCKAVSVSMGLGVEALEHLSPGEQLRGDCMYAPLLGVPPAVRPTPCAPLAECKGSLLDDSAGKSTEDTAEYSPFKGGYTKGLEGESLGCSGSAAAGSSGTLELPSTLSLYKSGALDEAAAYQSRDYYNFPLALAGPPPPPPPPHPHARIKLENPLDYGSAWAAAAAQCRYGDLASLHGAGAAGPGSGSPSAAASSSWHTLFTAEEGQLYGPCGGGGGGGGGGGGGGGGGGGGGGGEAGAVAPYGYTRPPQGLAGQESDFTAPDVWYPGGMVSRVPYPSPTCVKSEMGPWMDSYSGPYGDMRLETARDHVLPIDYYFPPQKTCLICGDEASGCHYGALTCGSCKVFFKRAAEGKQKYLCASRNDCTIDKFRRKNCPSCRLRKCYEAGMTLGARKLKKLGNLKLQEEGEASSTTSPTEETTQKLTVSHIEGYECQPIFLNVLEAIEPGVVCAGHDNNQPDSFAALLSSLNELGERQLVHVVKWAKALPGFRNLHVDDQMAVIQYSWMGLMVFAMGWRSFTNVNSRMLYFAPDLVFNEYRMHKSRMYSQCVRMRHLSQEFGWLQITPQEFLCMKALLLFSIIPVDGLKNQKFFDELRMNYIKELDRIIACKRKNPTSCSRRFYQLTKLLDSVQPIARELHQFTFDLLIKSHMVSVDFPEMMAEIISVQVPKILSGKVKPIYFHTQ
Procedure, shortened: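 Luminescent reporter readout (ONE-Glo, 30 min, room temperature) after 16 hr co-treatment of MDA-kb2 cells with test compounds and 0.5 nM R1881 final, at 37C without CO2. The MMTV-driven luciferase responds to both AR and GR.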
% is scaled to controls: 0 for no effect and ±100 for the full control effect.

Oc1ccc([C@H]2CNCc3c2ccc(O)c3O)cc1O
inactive: Potency [1] | PLD induction [2] -2.7% [at 7.66 µM] | Potency [3] | Potency [4] | Potency [5] | Potency [6] | Potency [7]

CCC(C)c1cccc(C(C)CC)c1O (stereo not drawn)
inactive: Potency [8] | Potency [3] | Potency [4] | Potency [6] | Potency [7]

CCCN
inactive: Potency [3] | Potency [4] | Potency [5] | Potency [6] | Potency [7]

CSC1=N[C@@](C)(c2ccccc2)C(=O)N1Nc1ccccc1
inactive: Potency [3] | Potency [4] | Potency [5] | Potency [6] | Potency [7]
active: Potency [8] 27.3 µM

CC[C@]1(O)CC[C@H]2[C@@H]3CCC4=CCCC[C@@H]4[C@H]3CC[C@@]21C
inactive: Potency [8] | outcome [2] | Potency [3] | Potency [4] | Potency [5] | Potency [6] | Potency [7]

FC(F)C(F)(F)OCC(Cn1cncn1)c1ccc(Cl)cc1Cl (stereo not drawn)
active: Potency [5] 48.3 µM
inactive: Potency [8] | Potency [3] | Potency [4] | Potency [7]

CC[C@H](C)[C@H]1O[C@]2(C=C[C@@H]1C)C[C@@H]1C[C@@H](C/C=C(\C)[C@@H](O[C@H]3C[C@H](OC)[C@@H](O[C@H]4C[C@H](OC)[C@@H](NC)[C@H](C)O4)[C@H](C)O3)[C@@H](C)/C=C/C=C3\CO[C@@H]4[C@H](O)C(C)=C[C@@H](C(=O)O1)[C@]34O)O2
inactive: Potency [3] | Potency [7]
active: Potency [1] 10.9 µM | Potency [4] 48.6 µM | Potency [5] 12.2 µM | Potency [6] 13.7 µM

CSC(C)(C)/C=N/O
inactive: Potency [3] | Potency [4] | Potency [5] | Potency [6] | Potency [7]

C[C@@H]1CC2=CC(=O)CC[C@@H]2[C@H]2CC[C@@]3(C)[C@@H](CC[C@]3(C)O)[C@@H]21
inactive: Potency [9] | Potency [3] | Potency [4] | Potency [6] | Potency [7]

Nc1ccc(N=Nc2ccccc2)cc1
active: Potency [3] 8.63 µM | Potency [5] 15.4 µM | Potency [6] 3.44 µM | Potency [7] 4.86 µM
inactive: Potency [1] | outcome [2] | Potency [4]

CCC1COC(Cn2cncn2)(c2ccc(Cl)cc2Cl)O1 (stereo not drawn)
inactive: Potency [8] | Potency [3] | Potency [4] | Potency [5] | Potency [6] | Potency [7]

CCC1(CC)C(=O)N=C(O)NC1=O
inactive: Potency [3] | Potency [4] | Potency [5] | Potency [6] | Potency [7]

Cc1cc2c3c(c1)C(c1ccccc1)=N[C@@H](NC(=O)c1ccncc1)C(=O)N3CC2
inactive: Potency [8] | Potency [3] | Potency [4] | Potency [5] | Potency [6] | Potency [7]

[O-][Cl+3]([O-])([O-])O
inactive: Potency [8] | Potency [3] | Potency [4] | Potency [6] | Potency [7]

O=C(N[C@@H]1N=C(c2ccccc2F)c2cccc3c2N(CC3)C1=O)c1cc2ccccc2[nH]1
inactive: Potency [8] | PLD induction [2] -5.27% [at 0.306 µM] | Potency [6] | Potency [7]

CCC[CH2][Sn]([CH2]CCC)([CH2]CCC)[CH2]CCC
inactive: Potency [3] | Potency [7]
active: Potency [5] 13.7 µM | Potency [6] 21.7 µM

CN1CCc2cc3c(cc2C1O)OCO3 (stereo not drawn)
inactive: Potency [8] | Potency [3] | Potency [4] | Potency [7]

O=C1C[C@@H]2OCC=C3CN4CC[C@]56c7ccccc7N1[C@H]5[C@H]2[C@H]3C[C@H]46
inactive: outcome [2] | Potency [3] | Potency [4] | Potency [7]

Cc1ccn2nc(S(=O)(=O)Nc3c(F)cccc3F)nc2n1
inactive: Potency [3] | Potency [4] | Potency [5] | Potency [6] | Potency [7]

NC1CCC(CC2CCC(N)CC2)CC1 (stereo not drawn)
inactive: Potency [3] | Potency [7]

Cc1cccc(Cc2cnc[nH]2)c1C
inactive: Potency [8] | outcome [2] | Potency [3] | Potency [4] | Potency [5] | Potency [6] | Potency [7]

CO/N=C(\C(=O)OC)c1ccccc1CO/N=C(\C)c1cccc(C(F)(F)F)c1
inactive: Potency [3] | Potency [6] | Potency [7]

Nc1cc(Cl)ccc1Cl
inactive: Potency [8] | Potency [3] | Potency [5] | Potency [6] | Potency [7]

N#CCCl
inactive: Potency [8] | Potency [3] | Potency [4] | Potency [5] | Potency [6] | Potency [7]

COP(=S)(NC(C)C)Oc1ccc(C)cc1[N+](=O)[O-] (stereo not drawn)
inactive: Potency [3] | Potency [4] | Potency [6] | Potency [7]

O=C(O)[C@H](O)[C@@H](O)C(=O)O
inactive: Potency [8] | Potency [3] | Potency [4] | Potency [5] | Potency [6] | Potency [7]

CO/N=C(/C1=NOCCO1)c1ccccc1Oc1ncnc(Oc2ccccc2Cl)c1F
active: Potency [1] 4.85 µM
inactive: Potency [3] | Potency [5] | Potency [6] | Potency [7]

c1ccc2c(c1)cc1ccc3cccc4ccc2c1c34
inactive: Potency [8] | Potency [3] | Potency [4] | Potency [6] | Potency [7]

CN(C)c1ccc(N)cc1
active: Potency [1] 29.9 µM | Potency [3] 23.7 µM | Potency [5] 53.2 µM

Nc1c(Cl)c(Cl)c(Cl)c(Cl)c1Cl
inactive: Potency [8] | Potency [3] | Potency [4] | Potency [6] | Potency [7]

Oc1cc(Cl)c(Cl)c(Cl)c1Cl
active: Potency [1] 29.9 µM
inactive: Potency [3] | Potency [5] | Potency [7]

O=S(=O)(NS(=O)(=O)C(F)(F)F)C(F)(F)F
inactive: Potency [3] | Potency [4] | Potency [5] | Potency [6] | Potency [7]

CCN1CCC2(CC1)COc1cc3c(cc12)N(C(=O)c1ccc(-c2ccc(-c4nnc(C)o4)cc2C)cc1)CC3
inactive: Potency [3] | Potency [4] | Potency [7]
active: Potency [1] 50.2 µM | Potency [5] 63.3 µM | Potency [6] 63.3 µM

CCC(OC(C)=O)C(CC(C)NC)(c1ccccc1)c1ccccc1 (stereo not drawn)
active: Potency [9] 27.5 µM | Potency [5] 34.7 µM | Potency [6] 61.6 µM
inactive: Potency [3] | Potency [4] | Potency [7]

Source: PubChem BioAssay (Tox21)
